In experiment [1] the target is Paired box protein Pax-6 (Homo sapiens) (UniProt P26367). As to the kind of experiment: ATG_Pax6_CIS: Attagene CIS-FACTORIAL HepG2 Assay for human Paired Box 6 (PAX6) (AID 2282956). To be noted: HepG2 CIS-FACTORIAL PAX6 reporter transcription, RNA readout; actives raise or lower the signal. The procedure, abridged: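 HepG2 cells transiently transfected with cis-promoter-driven multiplexed reporter units sensing endogenous transcription factor activity; 24 h chemical exposure. Reporter mRNA quantified by RT-PCR, 6-FAM labelling, HpaI digestion and capillary electrophoresis; bidirectional fit versus DMSO baseline.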
Sequence of Paired box protein Pax-6 (Homo sapiens) (P26367 whole entry, looked up): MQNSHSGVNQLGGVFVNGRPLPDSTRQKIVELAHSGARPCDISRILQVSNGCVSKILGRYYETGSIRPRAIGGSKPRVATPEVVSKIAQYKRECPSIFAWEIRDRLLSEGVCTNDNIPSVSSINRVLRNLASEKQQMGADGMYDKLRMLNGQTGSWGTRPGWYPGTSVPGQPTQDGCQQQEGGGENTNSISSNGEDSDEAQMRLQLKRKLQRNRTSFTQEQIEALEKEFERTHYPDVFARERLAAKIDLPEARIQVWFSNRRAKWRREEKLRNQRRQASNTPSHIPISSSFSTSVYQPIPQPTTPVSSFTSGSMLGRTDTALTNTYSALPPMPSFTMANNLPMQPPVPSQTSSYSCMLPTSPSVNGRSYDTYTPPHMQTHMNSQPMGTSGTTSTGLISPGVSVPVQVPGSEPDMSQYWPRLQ

Experiment [2] can be described thus: ATG_PXRE_CIS: Attagene CIS-FACTORIAL HepG2 Assay for human Pregnane X Receptor Element (PXRE) (AID 2282957). The conditions noted are these: HepG2 Attagene CIS-FACTORIAL PXRE reporter, mRNA; actives raise or lower the signal. The procedure, abridged: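 Transfect HepG2 with MRTUs (cis promoter elements); dose chemical, incubate 24 h; isolate RNA, RT with oligo(dT), PCR, 6-FAM label, HpaI cut, CE. Gain/loss fit vs DMSO.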

Experiment [3] in a line: ATG_PPRE_CIS: Attagene CIS-FACTORIAL HepG2 Assay for human Peroxisome Proliferator-activated Response Element (PPRE) (AID 2282958). To be noted: HepG2 PPRE cis-element reporter, Attagene transcription factor profiling; actives raise or lower the signal. The method, boiled down: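 In this cell-based multiplex, a PPRE cis element drives a reporter sequence in transiently transfected HepG2 cells. Following 24 h treatment, labeled cDNA amplicons are sized and quantified by capillary electrophoresis, with DMSO defining baseline.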

A short description of experiment [4]: ATG_RORE_CIS: Attagene CIS-FACTORIAL HepG2 Assay for human RAR-related Orphan Receptor Element (RORE) (AID 2282959). The conditions noted are these: HepG2 Attagene cis-factorial RORE reporter, mRNA; actives raise or lower the signal. The method, boiled down:
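Endogenous factor activity at a cis response element is read as reporter transcript levels in HepG2 cells, 24 h post-dose. Transcripts are quantified by RT-PCR with capillary electrophoresis, and data fitted in both directions against DMSO.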

Experiment [5] in a line: ATG_Sox_CIS: Attagene CIS-FACTORIAL HepG2 Assay for human SRY-box transcription factor (SOX) (AID 2282960). To be noted: HepG2 Attagene cis-factorial SOX reporter, mRNA; actives raise or lower the signal. The procedure, abridged:
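Measures mRNA induction of a SOX1-associated reporter in HepG2 after 24 h dosing. Fluorescently labelled RT-PCR fragments are separated by capillary electrophoresis, and gain or loss relative to DMSO control is fitted.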

Experiment [6] has as its target Transcription factor Sp1 (Homo sapiens) (UniProt P08047). In words: ATG_Sp1_CIS: Attagene CIS-FACTORIAL HepG2 Assay for human Specificity Protein 1 (Sp1) (AID 2282961). The conditions noted are these: HepG2 Sp1 cis-reporter transcription, actives raise or lower the signal. The method, boiled down:
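Cells: HepG2, transiently transfected with cis-regulated multiplexed reporters. Exposure: 24 h. Detection: reporter transcripts amplified, fluorescently labeled, restriction-digested and sized by capillary electrophoresis. Analysis: bidirectional fit relative to DMSO.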

Experiment [7] can be described thus: ATG_SREBP_CIS: Attagene CIS-FACTORIAL HepG2 Assay for human Sterol Regulatory Element Binding (SREBP) (AID 2282962). To be noted: HepG2 Attagene cis-factorial SREBP reporter, mRNA; actives raise or lower the signal. The procedure, abridged:
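HepG2 cells transiently transfected with multiplexed cis-promoter reporter units sensing endogenous transcription factors; reporter mRNA measured 24 h after dosing by RT-PCR, 6-FAM labeling, HpaI digestion and capillary electrophoresis. Bidirectional fit versus DMSO.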

Experiment [8] addresses Signal transducer and activator of transcription 3 (Homo sapiens) (UniProt P40763). As to the kind of experiment: ATG_STAT3_CIS: Attagene CIS-FACTORIAL HepG2 Assay for human Signal Transducer and Activator of Transcription 3 (STAT3) (AID 2282963). To be noted: HepG2, Attagene cis-factorial STAT3 reporter transcription; actives raise or lower the signal. The method, boiled down: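 After a 24 h compound incubation, total RNA from MRTU-transfected HepG2 cells was converted to cDNA and reporter sequences PCR-amplified, labelled and profiled by capillary electrophoresis. Gain and loss of signal were referenced to DMSO.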

The nature of experiment [9]: ATG_TA_CIS: Attagene CIS-FACTORIAL HepG2 Assay for human TA Basal Promoter (AID 2282964). To be noted: HepG2 Attagene CIS-factorial TA basal promoter reporter; actives raise or lower the signal. The method, boiled down: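 Steps: transfect HepG2 with MRTUs; dose 24 h; isolate RNA, DNase-treat, reverse-transcribe; PCR and FAM-label reporter cDNA; digest with HpaI 2h at 37 C; run capillary electrophoresis. Activity fitted both directions against DMSO.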

A short description of experiment [10]: ATG_TCF_b_cat_CIS: Attagene CIS-FACTORIAL HepG2 Assay for human T-Cell-Factor with beta-catenin (TCF/b-cat) (AID 2282965). The conditions noted are these: HepG2 TCF/beta-catenin cis-reporter transcription, actives raise or lower the signal. The procedure, abridged:
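Measured: reporter mRNA in HepG2 transiently transfected with cis-promoter reporter units, 24 h after chemical addition. Fitting was bidirectional, DMSO as negative control.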

The nature of experiment [11]: ATG_TAL_CIS: Attagene CIS-FACTORIAL HepG2 Assay for human TAL Basal Promoter (AID 2282966).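 Note: background control endpoint measuring basal TAL promoter reporter mRNA not a specific factor.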 The conditions noted are these: HepG2 Attagene cis-factorial TAL promoter reporter; actives raise or lower the signal. The method, boiled down:
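Fluorescence of labelled reporter cDNA fragments, resolved by capillary electrophoresis, gave the readout. Human HepG2 liver cells carried transiently transfected cis-element reporter units and were treated for 24 hours; activity was fitted bidirectionally against DMSO.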

Experiment [12] in a line: ATG_TGFb_CIS: Attagene CIS-FACTORIAL HepG2 Assay for human Transforming Growth Factor (TGF) (AID 2282967). To be noted: HepG2 Attagene CIS TGFb reporter, mRNA transcription; actives raise or lower the signal. The procedure, abridged: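 Cells were dosed for 24 hours, after which total RNA was reverse-transcribed and reporter sequences amplified, labeled and sized by capillary electrophoresis. Activity was fitted in both directions against DMSO.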

Experiment [13] in a line: ATG_VDRE_CIS: Attagene CIS-FACTORIAL HepG2 Assay for human Vitamin D Receptor Element (VDRE) (AID 2282968). The conditions noted are these: HepG2 VDRE cis-reporter transcription, actives raise or lower the signal. The procedure, abridged:
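In transiently transfected HepG2 liver cells, gain or loss of reporter mRNA after 24 h exposure is scored relative to DMSO, using fluorescence detection by capillary electrophoresis of RT-PCR products.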

Experiment [14] concerns the target Nuclear receptor subfamily 1 group I member 3 (Homo sapiens) (UniProt Q14994). As to the kind of experiment: ATG_CAR_TRANS: Attagene TRANS-FACTORIAL HepG2 Assay for human Constitutive Androstane Receptor (CAR) (AID 2282969; active = hit-call score of the fitted dose curve at least 0.9, where 1 is the maximum;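 note: activators raise reporter mRNA above DMSO so AC50 marks induction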). The conditions noted are these: HepG2 Attagene TRANS-FACTORIAL CAR reporter. The method, boiled down:
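Readout is reporter mRNA induction, quantified by fluorescent primer extension and capillary electrophoresis after RT-PCR. Cells were HepG2 transiently carrying chimeric NR-Gal4 constructs with GAL4-UAS reporters, treated for 24 h; activity scored upward from DMSO.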

Experiment [15] in a line: ATG_M_19_TRANS: Attagene TRANS-FACTORIAL HepG2 Assay for M19 Transcription Factor (Internal Marker) (AID 2282974; active = hit-call score of the fitted dose curve at least 0.9, where 1 is the maximum). The conditions noted are these: HepG2 Attagene TRANS-FACTORIAL M19 internal marker reporter. The method, boiled down:
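Reporter mRNA induction was measured in transfected HepG2 cells 24 h after dosing. Endpoint fitted upward relative to DMSO and serves as a background control within the multiplexed TRANS panel.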

A short description of experiment [16]: ATG_GAL4_TRANS: Attagene TRANS-FACTORIAL HepG2 Assay for GAL4 (Internal Marker) (AID 2282976; active = hit-call score of the fitted dose curve at least 0.9, where 1 is the maximum). The conditions noted are these: HepG2 Attagene TRANS GAL4 internal marker reporter. The method, boiled down:
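First, HepG2 cells were transfected with reporter units under GAL4-UAS control. Next, they were treated with chemical for 24 h. Finally, RNA was reverse-transcribed, PCR-amplified, FAM-labelled and resolved by capillary electrophoresis, with induction scored against DMSO.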

Experiment [17] addresses Estrogen-related receptor gamma (Homo sapiens) (UniProt P62508). In words: ATG_ERRg_TRANS: Attagene TRANS-FACTORIAL HepG2 Assay for human Estrogen-Related Receptor gamma (ERRg) (AID 2282977; active = hit-call score of the fitted dose curve at least 0.9, where 1 is the maximum;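 note: hits increase reporter signal over DMSO so potencies reflect activators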). To be noted: HepG2 Attagene TRANS reporter, ERRg transactivation. The method, boiled down: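 HepG2 cells transiently transfected with multiplexed GAL4-UAS reporter units and chimeric NR-Gal4 constructs were exposed to test chemicals for 24 h. Reporter mRNA was measured by RT-PCR, 6-FAM primer extension, HpaI digestion and capillary electrophoresis; gain-of-signal versus DMSO.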

Experiment [18] addresses X-box-binding protein 1 (Homo sapiens) (UniProt P17861). In words: ATG_Xbp1_CIS: Attagene CIS-FACTORIAL HepG2 Assay for human X-box Binding Protein 1 (XBP1) (AID 2282972). To be noted: HepG2 XBP1 cis-element reporter, Attagene multiplex; actives raise or lower the signal. The method, boiled down: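 HepG2 cells transiently transfected with multiple cis-element reporter units report endogenous TF activity; 24 h exposure, then reporter mRNA measured by RT-PCR, 6-FAM labelling, HpaI digestion and capillary electrophoresis. Bidirectional fitting versus DMSO.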

The target of experiment [19] is Glucocorticoid receptor (Homo sapiens) (UniProt P04150). As to the kind of experiment: ATG_GR_TRANS: Attagene TRANS-FACTORIAL HepG2 Assay for human Glucocorticoid Receptor (GR) (AID 2282978; active = hit-call score of the fitted dose curve at least 0.9, where 1 is the maximum;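 note: activators score as hits since higher reporter transcript over DMSO is fitted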). The conditions noted are these: HepG2 Attagene TRANS GR reporter, mRNA transcription. The procedure, abridged:
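Reporter transcript levels, detected by fluorescence after RT-PCR and capillary electrophoresis, served as the endpoint. HepG2 cells bearing transfected GAL4-UAS reporters responsive to NR-GAL4 chimeras were incubated with compound 24 h; DMSO defined baseline.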

Experiment [20] has as its target Steroid hormone receptor ERR1 (Homo sapiens) (UniProt P11474). As to the kind of experiment: ATG_ERRa_TRANS: Attagene TRANS-FACTORIAL HepG2 Assay for human Estrogen-Related Receptor alpha (ERRa) (AID 2282971; active = hit-call score of the fitted dose curve at least 0.9, where 1 is the maximum). To be noted: HepG2 Attagene TRANS reporter, ERRa transactivation. The procedure, abridged:
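Reporter transcript induction was quantified by RT-PCR and capillary electrophoresis of FAM-labelled, HpaI-cut products after 24 h treatment of HepG2 cells carrying transiently transfected GAL4-UAS reporter units and an exogenous ERRa-Gal4 fusion; activity scored as increase over DMSO.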

Molecules are shown by their SMILES. Results filed as inconclusive are left out. The source made the active and inactive calls. Rule for the calls, unless noted: active = hit-call score of the fitted dose curve at least 0.9, where 1 is the maximum; inactive = score below 0.9.

Sequence of Transcription factor Sp1 (Homo sapiens) (P08047 whole entry, looked up): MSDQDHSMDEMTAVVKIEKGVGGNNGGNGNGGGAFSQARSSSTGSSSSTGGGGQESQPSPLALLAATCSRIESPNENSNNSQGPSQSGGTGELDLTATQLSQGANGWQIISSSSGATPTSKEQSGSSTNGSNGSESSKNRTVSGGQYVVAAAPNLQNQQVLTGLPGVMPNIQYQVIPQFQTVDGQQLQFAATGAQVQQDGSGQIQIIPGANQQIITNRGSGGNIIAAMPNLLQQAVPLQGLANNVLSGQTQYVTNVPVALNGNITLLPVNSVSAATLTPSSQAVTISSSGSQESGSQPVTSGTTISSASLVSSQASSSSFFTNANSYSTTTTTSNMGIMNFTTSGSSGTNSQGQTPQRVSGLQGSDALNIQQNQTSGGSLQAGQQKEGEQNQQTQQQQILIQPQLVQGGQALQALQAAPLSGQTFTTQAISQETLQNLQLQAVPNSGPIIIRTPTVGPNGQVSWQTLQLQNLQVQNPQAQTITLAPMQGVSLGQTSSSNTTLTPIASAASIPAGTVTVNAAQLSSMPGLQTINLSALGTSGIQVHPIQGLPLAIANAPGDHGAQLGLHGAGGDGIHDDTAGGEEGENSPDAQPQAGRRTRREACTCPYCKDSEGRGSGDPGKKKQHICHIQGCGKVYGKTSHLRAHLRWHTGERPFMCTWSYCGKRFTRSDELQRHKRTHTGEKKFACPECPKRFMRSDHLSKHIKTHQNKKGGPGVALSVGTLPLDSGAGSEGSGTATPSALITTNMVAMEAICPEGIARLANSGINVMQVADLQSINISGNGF
Sequence of Glucocorticoid receptor (Homo sapiens) (P04150 whole entry, looked up, the tested form may be a part): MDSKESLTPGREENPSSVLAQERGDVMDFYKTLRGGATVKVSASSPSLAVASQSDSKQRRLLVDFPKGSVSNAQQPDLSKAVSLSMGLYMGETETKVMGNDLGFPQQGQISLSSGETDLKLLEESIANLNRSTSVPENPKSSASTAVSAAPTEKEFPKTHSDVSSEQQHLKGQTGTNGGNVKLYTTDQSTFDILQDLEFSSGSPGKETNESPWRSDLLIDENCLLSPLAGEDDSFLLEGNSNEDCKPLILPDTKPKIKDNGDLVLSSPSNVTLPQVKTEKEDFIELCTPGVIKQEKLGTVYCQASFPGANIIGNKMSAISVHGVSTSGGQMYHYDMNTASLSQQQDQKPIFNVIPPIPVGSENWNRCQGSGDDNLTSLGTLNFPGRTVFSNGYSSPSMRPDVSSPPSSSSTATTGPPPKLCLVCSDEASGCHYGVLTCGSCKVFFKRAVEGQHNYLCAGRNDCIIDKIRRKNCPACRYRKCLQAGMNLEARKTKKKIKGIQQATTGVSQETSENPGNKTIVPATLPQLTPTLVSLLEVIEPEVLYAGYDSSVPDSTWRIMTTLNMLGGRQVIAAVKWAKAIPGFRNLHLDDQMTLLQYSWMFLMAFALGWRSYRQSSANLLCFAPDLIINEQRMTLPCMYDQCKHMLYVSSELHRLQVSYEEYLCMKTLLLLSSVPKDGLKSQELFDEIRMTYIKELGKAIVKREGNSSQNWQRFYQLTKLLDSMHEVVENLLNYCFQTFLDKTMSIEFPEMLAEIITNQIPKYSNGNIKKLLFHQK
Sequence of Signal transducer and activator of transcription 3 (Homo sapiens) (P40763 whole entry, looked up): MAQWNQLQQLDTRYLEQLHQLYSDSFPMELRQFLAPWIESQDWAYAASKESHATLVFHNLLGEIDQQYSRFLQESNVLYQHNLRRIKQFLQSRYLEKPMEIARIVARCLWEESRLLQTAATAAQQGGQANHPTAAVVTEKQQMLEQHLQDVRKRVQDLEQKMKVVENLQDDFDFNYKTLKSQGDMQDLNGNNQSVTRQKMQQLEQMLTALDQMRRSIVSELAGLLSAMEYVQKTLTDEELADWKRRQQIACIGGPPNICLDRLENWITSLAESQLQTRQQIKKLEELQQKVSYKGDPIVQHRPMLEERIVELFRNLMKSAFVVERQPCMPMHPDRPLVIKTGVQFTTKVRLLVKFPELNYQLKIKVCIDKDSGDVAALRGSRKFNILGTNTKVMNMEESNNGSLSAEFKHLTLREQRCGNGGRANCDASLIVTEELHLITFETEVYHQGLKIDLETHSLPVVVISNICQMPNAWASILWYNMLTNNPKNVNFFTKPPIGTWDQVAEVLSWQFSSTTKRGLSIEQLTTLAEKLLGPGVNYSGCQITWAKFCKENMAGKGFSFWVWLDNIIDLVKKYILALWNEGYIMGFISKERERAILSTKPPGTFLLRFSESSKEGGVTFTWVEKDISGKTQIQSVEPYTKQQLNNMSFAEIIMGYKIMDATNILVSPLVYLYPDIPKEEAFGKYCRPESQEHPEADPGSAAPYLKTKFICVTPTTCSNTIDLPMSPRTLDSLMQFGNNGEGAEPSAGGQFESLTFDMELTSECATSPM
Sequence of X-box-binding protein 1 (Homo sapiens) (P17861 whole entry, looked up): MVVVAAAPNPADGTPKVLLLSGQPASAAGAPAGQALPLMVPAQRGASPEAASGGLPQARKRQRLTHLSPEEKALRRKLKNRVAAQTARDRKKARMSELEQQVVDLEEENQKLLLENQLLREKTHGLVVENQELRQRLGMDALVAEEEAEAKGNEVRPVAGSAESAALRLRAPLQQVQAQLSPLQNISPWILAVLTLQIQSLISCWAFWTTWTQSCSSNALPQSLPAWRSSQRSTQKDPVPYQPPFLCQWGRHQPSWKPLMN
Sequence of Nuclear receptor subfamily 1 group I member 3 (Homo sapiens) (Q14994 whole entry, looked up, the tested form may be a part): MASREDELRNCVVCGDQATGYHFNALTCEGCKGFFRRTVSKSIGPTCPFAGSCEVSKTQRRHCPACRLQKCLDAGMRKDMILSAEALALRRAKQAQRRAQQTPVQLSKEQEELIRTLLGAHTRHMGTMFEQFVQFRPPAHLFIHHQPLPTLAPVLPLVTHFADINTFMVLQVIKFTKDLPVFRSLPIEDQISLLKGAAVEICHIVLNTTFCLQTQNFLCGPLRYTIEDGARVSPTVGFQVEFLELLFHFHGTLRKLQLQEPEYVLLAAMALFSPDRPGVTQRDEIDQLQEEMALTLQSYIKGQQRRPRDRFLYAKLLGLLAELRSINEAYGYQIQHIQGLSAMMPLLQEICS
Sequence of Estrogen-related receptor gamma (Homo sapiens) (P62508 whole entry, looked up, the tested form may be a part): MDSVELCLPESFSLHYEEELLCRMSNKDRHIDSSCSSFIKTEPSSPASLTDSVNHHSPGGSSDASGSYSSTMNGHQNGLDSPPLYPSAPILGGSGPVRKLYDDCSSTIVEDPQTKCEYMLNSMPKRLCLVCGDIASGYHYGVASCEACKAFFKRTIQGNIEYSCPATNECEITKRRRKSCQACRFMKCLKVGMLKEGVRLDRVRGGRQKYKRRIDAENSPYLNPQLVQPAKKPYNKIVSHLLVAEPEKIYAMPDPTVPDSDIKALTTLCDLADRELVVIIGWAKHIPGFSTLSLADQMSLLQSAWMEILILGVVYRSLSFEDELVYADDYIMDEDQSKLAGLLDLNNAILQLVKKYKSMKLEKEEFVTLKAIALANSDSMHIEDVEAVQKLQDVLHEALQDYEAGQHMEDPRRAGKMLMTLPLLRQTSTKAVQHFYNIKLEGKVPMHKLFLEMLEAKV
Sequence of Steroid hormone receptor ERR1 (Homo sapiens) (P11474 whole entry, looked up, the tested form may be a part): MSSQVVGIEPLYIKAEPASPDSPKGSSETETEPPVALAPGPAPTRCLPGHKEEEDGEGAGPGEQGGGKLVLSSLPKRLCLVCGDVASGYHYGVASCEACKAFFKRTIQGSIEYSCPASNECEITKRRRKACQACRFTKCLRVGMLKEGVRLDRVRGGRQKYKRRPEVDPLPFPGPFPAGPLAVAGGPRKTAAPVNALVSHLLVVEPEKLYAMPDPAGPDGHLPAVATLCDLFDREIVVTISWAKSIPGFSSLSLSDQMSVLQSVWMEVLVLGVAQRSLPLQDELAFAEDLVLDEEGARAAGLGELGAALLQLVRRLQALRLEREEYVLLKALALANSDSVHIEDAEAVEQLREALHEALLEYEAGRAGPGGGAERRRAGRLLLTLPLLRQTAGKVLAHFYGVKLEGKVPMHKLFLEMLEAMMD

With `Clc1nc(Cl)c(Cl)c(Cl)c1Cl`, the outcome in experiment [1], in [2], in [3], in experiment [4], in experiment [5] and in [6] was inactive. Moreover, the call in [7], in experiment [8], in experiment [9], in experiment [10], in experiment [11] and in experiment [12] was inactive. Further, the result in experiment [13], in experiment [14], in [15], in [16] and in experiment [17] was inactive.
On to `CC(O)CN(CCN(CC(C)O)CC(C)O)CC(C)O` (stereo not drawn), for which the outcome in experiment [1], in experiment [2], in [3], in experiment [4], in experiment [5] and in experiment [6] was inactive. In addition, the molecule was called inactive in [7], in experiment [8], in experiment [9], in experiment [10], in [11] and in experiment [12]. The call in experiment [13], in experiment [18], in [15] and in experiment [19] was inactive.
By AC50 is commonly meant the concentration at which the activity in the assay is half-maximal. Regarding `O=C(O)c1cccc(Oc2ccccc2)c1`, the call in experiment [1], in experiment [2], in experiment [4], in experiment [5], in experiment [6] and in experiment [7] was inactive. Further, the result in experiment [8], in experiment [9], in experiment [10], in [11], in [12] and in experiment [13] was inactive. Also, the call in [18], in experiment [16] and in experiment [19] was inactive. The AC50 in [3] is 48.3 µM (active).
As to `CNCc1ccc(NC(=O)c2c[nH]c3c2C(=O)CCC3)cc1`, the call in [1], in experiment [2], in experiment [3], in experiment [4], in [5] and in experiment [6] was inactive. Further, the result in experiment [7], in experiment [8], in experiment [9], in experiment [11], in experiment [12] and in experiment [13] was inactive. For the same molecule, the result in experiment [14], in [20], in [15], in [16], in experiment [17] and in experiment [19] was inactive. Further, in experiment [10], the AC50 is 24.1 µM (active).

The values are drawn from PubChem BioAssay (EPA / NIEHS).
